Compounds with a hit are over-represented: about 27% of the library has one in this group of screens.
CYP2C19 inhib: inhibitors of human CYP2C19 | P33261 | CYP2C19 Supersomes, luciferin-H EGE luminescence, 30 min | inhibition, % at 5 µM | 96,000 tested, 21% active;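 active means CYP2C19 inhibition above a set limit at 5 µM in the primary screen, cut at about 50% in these data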;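 further: plate controls were negative control wells for no effect and 2.5 mM tranylcypromine positive control for full effect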
Cav3 T inh: inhibitors of human Cav3.2 T-type calcium channel | O95180 | 100,000 tested, 4% active | Cav3.2-expressing cells, Fluo-4 calcium fluorescence FDSS; stronger effect = lower value | B-score at 10 µM | AID 449739;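 active means single-dose well whose peak fluorescence ratio is a statistical outlier from its plate by either plate-standardised score or position-corrected B-score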
CYP2C9 activ: activators of human CYP2C9. P11712. recombinant CYP2C9, luciferin-H conversion, luminescence; stronger effect = higher value; factor 1 = untreated enzyme, 0 = blocked. activation factor at 5 µM. 96,000 tested, 1.4% active. AID 1024;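 active means activation factor of 2 or more for CYP2C9 at a 5 µM dose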;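 further: 0 = sulfaphenazole-blocked wells and 1 = vehicle-only wells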
CYP2C9 inhib: human CYP2C9 inhibition; P11712; CYP2C9 Supersomes, luciferin-H conversion, luminescence; inhibition, % at 5 µM; 96,000 tested, 20% active; AID 777;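 active means blocking of liver enzyme CYP2C9 beyond about 50% at 5 µM, limit read from the data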
CYP2C19 activ: activators of human cytochrome P450 2C19; 96,000 tested, under 10 active; recombinant CYP2C19, luciferin-H EGE luminescence; stronger effect = higher value; 0 = fully inhibited enzyme, 1 = untreated enzyme; activation factor at 5 µM;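 active means activation factor of at least 2 at 5 µM in the primary screen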;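 further: 0 = wells with 2.5 mM tranylcypromine and 1 = vehicle-only wells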
Starred values were filed as active, the others as inactive; . = not tested or not shown.

SMILES	CYP2C19 inhib	Cav3 T inh	CYP2C9 activ	CYP2C9 inhib	CYP2C19 activ
COc1ccc(N2CCN(C(=O)CSc3nnc(C)c(=O)[nH]3)CC2)cc1	4	0.0057	0.9	13	1
CCN(c1ccc2c(c1)OCO2)S(=O)(=O)c1cc(Br)cc2c1N(C(C)=O)CC2	56*	0.64	1.4	-43	0.4
C=CCn1c(-c2ccc(OC)cc2)nc2ccccc21	73*	-0.84	0.2	76*	0.3
CCOC(=O)N1CCC(NC(=O)C(CC(C)C)NC(=O)C2CCC(C)CC2)CC1 (stereo not given)	38	.	1	3	0.6
O=C(Nc1ccc2c(c1)OCCO2)c1ccc(CN2CCOCC2)cc1	2	0.89	1	-1	1
Cc1ccc(NC(=O)CSc2n[nH]c(-c3ccncc3)n2)cc1C	63*	0.31	0	97*	0.4
CN(C)c1ccc(CN(C)C2CCCCC2)cc1	93*	0.14	1	0	0.1
CCOC(=O)c1c(C)[nH]c(C(=O)COC(=O)CNC(=O)C2CCCCC2)c1C	13	0.093	0.6	37	0.9
COc1ccc(Cl)cc1NC(=O)C(C)N1CCN(C/C=C/c2ccccc2)CC1 (stereo not given)	97*	1.7	0.1	91*	0
O=C(NCCCn1ccnc1)c1ccco1	15	-0.99	0.9	6	0.9
O=C(NC1CCCC1)C(c1ccccc1)N(Cc1ccc2c(c1)OCO2)C(=O)Cc1cccs1 (stereo not given)	.	-5.9*	.	.	.
CC(=O)C1=NN(c2ccccc2)C2(S1)S/C(=C\c1ccccc1)C(=O)N2c1ccccc1 (stereo not given)	-15	-1.8	0.4	58*	1.1
CCN1C(=O)N[C@@H](c2cccc(C(F)(F)F)c2)[C@@H](C(=O)OC)[C@H]1C	.	0.15	.	.	.
CN(C)S(=O)(=O)Oc1ccsc1C(=O)Nc1ccccc1Cl	79*	.	0.3	66*	0.2
COc1ccc(C(=O)Cc2cc(OC)c(OC)cc2[N+](=O)[O-])c(OC)c1	14	1.1	1.4	-38	0.9
CCOc1ccc(/C(O)=C2\C(=O)C(=O)N(CCOCCO)C2c2ccccc2OC)cc1 (stereo not given)	-14	0.57	1	-5	1.1
CC(C)C[C@H](NC(=O)c1nc[nH]c1C(=O)N1CCc2ccccc2C1)C(=O)OC(C)(C)C	.	-0.26	.	.	.
O=[N+]([O-])c1cc(S(=O)(=O)C(F)(F)F)ccc1Sc1nc2ccccc2s1	63*	0.52	0.5	51*	0.4
O=C(NC(=S)Nc1cccc(Cl)c1N1CCCC1)c1ccc(-c2cccc([N+](=O)[O-])c2)o1	-1	-0.51	1	2	1
FC(F)(F)c1ccc(-n2ccnc2)nc1	52*	0.42	0.6	38	0.5
CCNC(=O)CC1C(=O)N(c2ccc(C)cc2)C(=O)N1Cc1ccccn1 (stereo not given)	4	0.24	1	4	1
COc1ccc(NC(=O)N2CCCC2C(=O)Nc2ccccc2)cc1 (stereo not given)	8	1.1	0.9	10	0.9
Cc1c(Cl)cccc1-n1c(SCC(=O)NCc2ccccc2Cl)nnc1-c1ccncc1	94*	-3.8	0.2	81*	0.1
CN1CCN(/C=N/c2c(C#N)cnn2Cc2ccccc2)CC1	-6	-0.064	1.1	-7	1.1
COc1cccc(NC(=O)CSc2nnc(-c3ccc(C)cc3)o2)c1	-16	-0.11	0.9	7	1.2
SMILES	CYP2C19 inhib	Cav3 T inh	CYP2C9 activ	CYP2C9 inhib	CYP2C19 activ
Cc1ccc(C(=O)N/C(=C\c2cccs2)C(=O)NCCc2c[nH]c3ccccc23)cc1C	21	-3.9	0.7	35	0.8
Cc1ccc(C(=O)NNC(=O)C2CCN(c3nccc(C)n3)CC2)cc1	10	0.19	0.5	50*	0.9
CC(O)(CS(=O)(=O)Cc1ccccc1Cl)C(=O)Nc1cccc(C(F)(F)F)c1 (stereo not given)	54*	-3.8	0.6	38	0.5
CC(C)c1nc2cc3ccccc3cc2[nH]1	12	0.098	0.9	13	0.9
Cc1ccc(C)c(-c2nc3ccc(N)cc3[nH]2)c1	47	-0.73	0.8	17	0.5
CCn1c(C(O)c2ccc3c(c2)OCO3)nc2ccccc21 (stereo not given)	98*	0.71	0.5	46	0
CC(=O)C1=C(C)NC(SCC(=O)c2ccc(Cl)cc2Cl)=C(C#N)C1c1ccco1 (stereo not given)	100*	-2.6	0	100*	0
O=C(Nc1ccn(Cc2c(F)c(F)cc(F)c2F)n1)c1ccc(COc2ccccc2Cl)cc1	32	-2.3	0.3	66*	0.7
O=C(Nc1nccs1)c1ccc(S(=O)(=O)NCc2cccs2)cc1	36	-0.037	0.3	70*	0.6
N#CCSc1nnc(COc2ccc3ccccc3c2)o1	57*	-0.66	0.9	10	0.4
CCOC(=O)N1CCC(NC(=O)c2ccc3c(c2)N(CC)CCS3)CC1	.	2.1	.	.	.
COC(=O)c1ccc(C(C(=O)NC2CCCCC2)N(C(=O)Cc2cccs2)C2CC2)cc1 (stereo not given)	19	-1.4	0.8	18	0.8
O=C(O)CCc1nc(-c2ccccc2)no1	-1	-0.56	1	1	1
CC(=O)Nc1ccc(S(=O)(=O)N2CCC(NC(C)=O)(c3cccc(F)c3)CC2)cc1	93*	0.15	0.3	75*	0.1
N#Cc1nc(Cc2cccc3ccccc23)oc1NCCN1CCOCC1	-11	2	1.1	-8	1.1
O=C(CSc1ccccc1)N1CCN(c2ccccc2)CC1	.	-0.13	.	.	.
COc1ccc2c(=O)c(C(=O)NCCc3ccc(OC)c(OC)c3)c[nH]c2c1	44	1.3	0.5	54*	0.6
CC(=O)c1cccc(NC(=O)C2CCN(S(=O)(=O)c3c(C)n[nH]c3C)CC2)c1	71*	0.29	0.8	18	0.3
Cc1nn(Cc2ccc(C(=O)Nc3ccccc3C(F)(F)F)o2)c(C)c1Br	91*	-2.4	0.6	35	0.1
Cc1cc(C)nc(NS(=O)(=O)c2ccc(NC(=O)COc3ccccc3)cc2)n1	0	1.1	0.8	18	1
CCn1c(SCC(=O)Nc2nc3c(s2)CCCC3)nnc1-c1ccccc1	81*	-1.5	0.1	88*	0.2
Cc1ccc(C)c(SCc2noc(C(=O)NC(C)C)c2C(=O)O)c1	8	-0.036	0.3	72*	0.9
CCOC(=O)C1CCCN(S(=O)(=O)Cc2ccccc2)C1 (stereo not given)	20	0.94	0.9	10	0.8
CC(C)(C)C(=O)NC(=C(Cl)Cl)P(=O)(O)O	-11	0.55	1.1	-14	1.1
O=C(N1CCN(Cc2ccc3c(c2)OCO3)CC1)C12CC3CC(CC(C3)C1)C2	66*	-0.68	0.5	50*	0.3
Cc1cccc(-c2nc(=S)c3c(o2)CCCC3)c1	14	0.015	2.5*	-146	0.9
O=C1CCC([N+](=O)[O-])C(c2ccc(Cl)cc2Cl)N1 (stereo not given)	-1	0.03	1.1	-11	1
Cc1cccc2cc(CN(Cc3ccccc3)C(=O)N(C)C)c(=O)[nH]c12	45	0.35	0.6	40	0.6
COc1cccc(OC)c1C(=O)NN1CCCCC1	-4	0.84	1.1	-13	1
